28 molecules from PubChem BioAssay (Tox21) can be followed below.

Records with an inconclusive call do not appear. Calls of active or inactive are those of the source. Unless noted, the call rests on the fitted dose curve; in most records, active means well fitted curve in the direction sought with a large enough effect in the repeat runs; inconclusive means weak or mixed curves; inactive means no such curve, though single readings can be large; an effect the other way counts as inactive or inconclusive.

A short description of test [1]: qHTS assay to identify aromatase inhibitors - cell viability counter screen (AID 743084).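 Further: cells stimulated with testosterone during compound exposure; nearly all actives have a fitted effect of over 55% in size.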 Further: potency means the concentration at half of the fitted maximal effect.
The nature of test [2]: qHTS assay to identify small molecule that activate the aryl hydrocarbon receptor (AhR) signaling pathway - cell viability counter screen (AID 743086). Further: nearly all actives have a fitted effect of over 45% in size. Further: potency means the concentration at half of the fitted maximal effect. The method in brief:
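HepG2-AhR-luc (HG2L7.5c1) cells, 4000/well, were preincubated 5 h at 37C, exposed to compound in qHTS format for 24 hr at 37C, then given CellTiter-Fluor for 30 min; viability was read as fluorescence in the reporter wells.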

Test [3] addresses Peroxisome proliferator-activated receptor gamma (Homo sapiens) (UniProt P37231). The test can be described thus: qHTS assay to identify small molecule agonists of the peroxisome proliferator-activated receptor gamma (PPARg) signaling pathway (AID 743094; active means well fitted activation curve with a large enough effect in the signal ratio in the repeat runs, not every such curve was filed as active; the % refers to the signal ratio). The procedure, abridged:
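Cell-based bla reporter, HEK293H background, PPARg-driven UAS. Pre-incubation 5 h, 37C, 5% CO2. Compound 17 h, 37C. Substrate 1 h RT; fluorescence.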
A general note: Quantitative high-throughput screening tests each substance at several concentrations.

Test [4] can be described thus: qHTS assay to identify small molecule antagonists of the peroxisome proliferator-activated receptor gamma (PPARg) signaling pathway - cell viability counter screen (AID 743194). Further: nearly all actives have a fitted effect of over 55% in size. The procedure, abridged:
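PPARg-UAS-bla HEK293H cells were plated, rested 5 h at 37 C, then treated with compounds plus rosiglitazone (50 nM final) for 17 h at 37 C; viability was then read by CellTiter-Glo luminescence after 30 min at room temperature.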

The nature of test [5]: qHTS assay for small molecule agonists of the antioxidant response element (ARE) signaling pathway (AID 743202; active means well fitted activation curve with a large enough effect in the signal ratio in the repeat runs, not every such curve was filed as active; the % refers to the signal ratio; further: potency means the concentration at half of the fitted maximal effect). The procedure, abridged: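 Following a 16 h, 37 C exposure of reporter HepG2 cells (ARE-driven beta-lactamase, 2,000 cells/well) to compounds, FRET substrate was applied for 2 h at room temperature and fluorescence intensity recorded.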
Test [6] can be described thus: qHTS assay for small molecule agonists of the antioxidant response element (ARE) signaling pathway - cell viability counter screen (AID 743203; calls by dose curve; further: nearly all actives have a fitted effect of over 55% in size; further: potency means the concentration at half of the fitted maximal effect). The procedure, abridged:
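Measured in the same wells as the beta-lactamase ARE reporter, this read-out is CellTiter-Glo luminescence from HepG2 ARE-bla cells given compounds for 16 hrs.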

Test [7] can be described thus: qHTS assay for small molecule activators of the heat shock response signaling pathway - cell viability counter screen (AID 743209). Further: nearly all actives have a fitted effect of over 50% in size. The procedure, abridged:
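Same-well multiplex: after 2.5 h room-temperature incubation with LiveBLAzer B/G substrate and fluorescence reading, CellTiter-Glo reagent was added to HSE-bla HeLa cells that had received compound for 5 h at 37 C; luminescence read after 30 min.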

Test [8] in a line: qHTS assay for small molecule activators of the heat shock response signaling pathway (AID 743210; active means well fitted activation curve with a large enough effect in the signal ratio in the repeat runs, with a control signal flat, not every such curve was filed as active; the % refers to the signal ratio; further: series mostly up to about 63 µM). The procedure, abridged: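 Heat shock element–beta-lactamase HeLa reporter cells; qHTS with compounds for 5 h at 37 C; detection by FRET substrate fluorescence after 2.5 h at RT.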
The target in test [9] is Peroxisome proliferator-activated receptor gamma (Homo sapiens) (UniProt P37231). The experiment in a line: qHTS assay to identify small molecule antagonists of the peroxisome proliferator-activated receptor gamma (PPARg) signaling pathway (AID 743191; calls by dose curve; further: series mostly up to about 63 µM; nearly all actives have a fitted effect of over 30% in size). The method in brief:
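GeneBLAzer PPARg UAS-bla HEK293H cells carrying a UAS-driven beta-lactamase reporter were plated at 3000 cells/well, preincubated 5 h at 37C, then given compound for 17 h at 37C; LiveBLAzer B/G FRET substrate was read after 1 h at room temperature.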

Test [10] addresses Aryl hydrocarbon receptor (Homo sapiens) (UniProt P35869). The experiment in a line: qHTS assay to identify small molecule that activate the aryl hydrocarbon receptor (AhR) signaling pathway (AID 743085).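 Further: HG2L7.5c1 human HepG2 liver cells with stably integrated DRE-driven firefly reporter; series mostly up to about 70 µM; nearly all actives have a fitted effect of over 15% in size.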 The procedure, abridged: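 Compounds were tested in HepG2 hepatocellular carcinoma cells harbouring a stably integrated luciferase gene under control of 20 DREs. Increased reporter signal after 24 h treatment at 37C was taken as AhR activation.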

Sequence of Peroxisome proliferator-activated receptor gamma (Homo sapiens) (P37231 whole entry, looked up): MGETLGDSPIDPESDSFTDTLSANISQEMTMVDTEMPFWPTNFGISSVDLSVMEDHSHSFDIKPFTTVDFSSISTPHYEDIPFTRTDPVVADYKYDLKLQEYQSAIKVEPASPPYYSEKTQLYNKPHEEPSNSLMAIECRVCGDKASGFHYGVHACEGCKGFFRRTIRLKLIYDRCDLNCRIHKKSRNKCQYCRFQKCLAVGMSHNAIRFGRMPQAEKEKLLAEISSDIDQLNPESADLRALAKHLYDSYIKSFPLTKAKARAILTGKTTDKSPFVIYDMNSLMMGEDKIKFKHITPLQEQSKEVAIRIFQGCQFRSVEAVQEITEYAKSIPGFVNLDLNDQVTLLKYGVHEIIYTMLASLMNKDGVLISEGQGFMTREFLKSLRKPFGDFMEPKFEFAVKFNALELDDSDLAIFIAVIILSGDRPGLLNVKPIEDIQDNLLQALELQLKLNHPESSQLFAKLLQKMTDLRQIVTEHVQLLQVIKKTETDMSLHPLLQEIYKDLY
Sequence of Aryl hydrocarbon receptor (Homo sapiens) (P35869 whole entry, looked up): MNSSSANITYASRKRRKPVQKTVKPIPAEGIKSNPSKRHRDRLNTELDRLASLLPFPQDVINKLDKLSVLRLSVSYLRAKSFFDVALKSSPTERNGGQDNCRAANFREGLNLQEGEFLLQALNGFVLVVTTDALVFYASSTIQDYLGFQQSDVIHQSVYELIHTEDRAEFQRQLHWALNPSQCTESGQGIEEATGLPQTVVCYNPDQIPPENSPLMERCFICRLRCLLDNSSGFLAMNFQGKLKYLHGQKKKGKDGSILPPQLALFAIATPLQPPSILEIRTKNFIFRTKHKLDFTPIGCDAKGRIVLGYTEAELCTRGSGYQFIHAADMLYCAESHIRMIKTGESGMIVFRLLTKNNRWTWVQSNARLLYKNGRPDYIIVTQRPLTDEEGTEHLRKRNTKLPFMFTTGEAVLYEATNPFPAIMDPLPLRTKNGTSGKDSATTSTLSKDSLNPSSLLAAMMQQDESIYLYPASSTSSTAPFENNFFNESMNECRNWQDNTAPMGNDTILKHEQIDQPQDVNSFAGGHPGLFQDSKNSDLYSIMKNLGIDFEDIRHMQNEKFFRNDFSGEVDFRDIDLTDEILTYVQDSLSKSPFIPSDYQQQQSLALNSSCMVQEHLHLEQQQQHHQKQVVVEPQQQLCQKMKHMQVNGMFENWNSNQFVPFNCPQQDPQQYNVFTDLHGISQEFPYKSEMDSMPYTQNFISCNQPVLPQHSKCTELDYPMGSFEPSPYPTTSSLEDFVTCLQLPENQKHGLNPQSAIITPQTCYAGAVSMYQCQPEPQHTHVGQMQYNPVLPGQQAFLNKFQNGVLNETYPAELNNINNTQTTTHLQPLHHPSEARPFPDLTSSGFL

With `C=CCOC(=O)/C=C\C(=O)OCC=C`, the Potency entry in [1], in test [2], in test [3], in test [4] and in [6] was “inactive” each time. For the same molecule, in test [5], the Potency was 27.8 µM (active).

`Fc1ccccc1[C@@H](F)COC1CCC(Nc2ncnc3[nH]ncc23)CC1` (stereo not given in full): the Potency result in test [1], in [6], in [7] and in test [8] was “inactive” throughout. Moreover, the Potency in [2] was 30.6 µM (active).

With `Cc1cc(O)c(C(C)C)cc1Cl`, the Potency entry in test [1], in [2], in [4], in test [5], in test [6] and in [7] was “inactive” throughout. For the same molecule, the Potency result in [8] is “inactive”.

Consider `Cc1ccccc1N1C(=O)c2cc(S(N)(=O)=O)c(Cl)cc2NC1C` (stereo not given), for which the Potency entry in test [1], in [2], in [3], in test [4], in [5] and in test [7] was “inactive” throughout.

Turning to `O=Cc1c(Cl)cccc1Cl`, the Potency result in test [1], in [2], in test [3], in test [9], in [6] and in [7] was “inactive” in each case. For the same molecule, the Potency entry in [8] was “inactive”.

Turning to `CCCC(=O)O[C@]1(C(=O)COC(=O)CC)CC[C@H]2[C@@H]3CCC4=CC(=O)CC[C@]4(C)[C@H]3[C@@H](O)C[C@@]21C`, the Potency result in [1], in [2], in [3], in [4], in test [5] and in test [6] was “inactive” each time. For the same molecule, the Potency entry in test [7] and in test [8] was “inactive” throughout.

For `Cc1nc2ccccc2s1`, the Potency result in test [1], in [2], in [3], in test [4], in test [5] and in test [7] was “inactive” each time.

Consider `COc1ccccc1N=Nc1c(S(=O)(=O)O)cc2cc(S(=O)(=O)O)cc(NC(C)=O)c2c1O`, for which the Potency in test [1] was 20.4 µM (active). In addition, the Potency entry in [3], in [9], in test [4], in test [5], in [6] and in test [7] was “inactive” in each case. Besides, the Potency result in [8] was “inactive”.

As for `N#C/C(=C1\SCC(c2ccccc2Cl)S1)n1ccnc1` (stereo not given), the Potency entry in test [1], in [2], in test [3], in [4], in test [5] and in [6] was “inactive” in each case. The Potency entry in test [7] is “inactive”.

Turning to `O=C(CCCN1CCC(O)(c2ccc(Br)cc2)CC1)c1ccc(F)cc1`, the Potency result in [1], in test [2], in test [3], in [4] and in test [8] was “inactive” throughout. Besides, the Potency in test [6] was 29.8 µM (active).

Take `CCc1cccc(N(C)C(N)=Nc2cccc3ccccc23)c1`: the Potency entry in test [1], in test [4], in test [6], in test [7] and in test [8] was “inactive” each time.

For `CCCOC(=O)c1ccc(N)cc1`, the Potency result in [1], in [2], in test [3], in [4], in [6] and in test [7] was “inactive” in each case. For the same molecule, the Potency entry in [8] was “inactive”.

Turning to `CCOC(=O)C(C)Oc1ccc(Oc2nc3ccc(Cl)cc3o2)cc1` (stereo not given), the Potency result in test [1], in test [2], in [3], in test [4], in [7] and in test [8] was “inactive” in each case.

`O=C(OCCOCCO)c1ccccc1Nc1cccc(C(F)(F)F)c1`: the Potency result in [1], in test [3], in test [4] and in test [7] was “inactive” in each case.

For `Cc1nccn1-c1ccc(Sc2cccc(C3(C(N)=O)CCOCC3)c2)cc1`, the Potency result in test [1], in [9], in test [6] and in test [7] was “inactive” throughout.

`COC(=O)Nc1nc2ccc(C(=O)c3cccs3)cc2[nH]1`: the Potency entry in test [1], in [2], in test [4] and in test [7] was “inactive” in each case. Besides, the Potency in [5] is 0.75 µM (active).

`C=C(C)C(=O)OCCOC(=O)CC(C)=O`: the Potency result in test [1], in [2], in test [3], in test [9], in test [5] and in [6] was “inactive” throughout. In addition, the Potency entry in test [7] was “inactive”.

`O=C(/C=C/c1ccccc1)OCCCc1ccccc1`: the Potency entry in [1], in [2], in [4], in test [6], in test [7] and in test [8] was “inactive” each time.

As for `Nc1ccc(Cl)cc1[N+](=O)[O-]`, the Potency result in test [1], in [2], in test [3], in [4], in [5] and in test [6] was “inactive” in each case. The Potency entry in test [7] is “inactive”.

On to `NC(=O)Nc1ccc(Cl)c(Cl)c1`, for which the Potency entry in [1], in test [2], in test [3], in [4], in [7] and in test [8] was “inactive” in each case.

Regarding `CC(C)C(=O)O`, the Potency result in test [10], in test [2], in test [3], in test [9], in test [4] and in test [5] was “inactive” in each case. The Potency entry in test [6], in test [7] and in [8] was “inactive” in each case.

Consider `Nc1nccs1`, for which the Potency result in test [1], in test [2], in [3], in [4], in test [5] and in test [7] was “inactive” throughout.

Turning to `CC(CCO)CCc1ccccc1` (stereo not given), the Potency result in test [1], in test [2], in [3], in test [9], in [6] and in [8] was “inactive” in each case.

`CC(=O)CC(c1ccc([N+](=O)[O-])cc1)c1c(O)c2ccccc2oc1=O` (stereo not given): the Potency entry in test [1], in test [2], in [9], in [4], in test [5] and in test [6] was “inactive” throughout. The Potency result in test [7] is “inactive”.

With `CC(C)(CCl)c1ccccc1`, the Potency result in [1], in [2], in [4], in [5], in [6] and in test [7] was “inactive” throughout.

Turning to `COc1cc2[nH]c(=O)[nH]c(=O)c2cc1OC`, the Potency entry in [1], in test [3], in test [4], in test [5], in test [6] and in [7] was “inactive” throughout. Moreover, the Potency entry in test [8] was “inactive”.

`CCCCC/C(=C\c1ccccc1)CO`: the Potency result in test [2], in [3], in test [5], in test [6], in test [7] and in test [8] was “inactive” in each case.

For the molecule `CCCCC(CC)CNCC(CC)CCCC` (stereo not given), the Potency entry in [2], in test [4], in test [5], in test [7] and in test [8] was “inactive” throughout.
